Assay results from PubChem BioAssay.

What was measured:
[1] = test system: Botulinum neurotoxin type F light chain protease (Clostridium botulinum); assay: Botulinum neurotoxin type F light chain protease inhibition, multiplex microsphere flow cytometry, validation set (AID 588459); details: multiplex microsphere protease substrate cleavage assay, at 10 µM, stronger effect = higher value
[2] = target: Botulinum neurotoxin type A (Clostridium botulinum) (UniProt P0DPI0); assay: BoNT/A light chain protease inhibitors, biochemical, multiplex microsphere flow cytometry, validation set (AID 588460); details: at 10 µM, stronger effect = higher value
[3] = target: Lethal factor (Bacillus anthracis) (UniProt P15917); assay: Lethal factor protease inhibitors, Bacillus anthracis, multiplex microsphere cleavage assay, validation set (AID 588461); details: flow cytometry, at 10 µM, stronger effect = higher value

Measured: inhibition

Sequence of Lethal factor (Bacillus anthracis) (P15917 whole entry, looked up): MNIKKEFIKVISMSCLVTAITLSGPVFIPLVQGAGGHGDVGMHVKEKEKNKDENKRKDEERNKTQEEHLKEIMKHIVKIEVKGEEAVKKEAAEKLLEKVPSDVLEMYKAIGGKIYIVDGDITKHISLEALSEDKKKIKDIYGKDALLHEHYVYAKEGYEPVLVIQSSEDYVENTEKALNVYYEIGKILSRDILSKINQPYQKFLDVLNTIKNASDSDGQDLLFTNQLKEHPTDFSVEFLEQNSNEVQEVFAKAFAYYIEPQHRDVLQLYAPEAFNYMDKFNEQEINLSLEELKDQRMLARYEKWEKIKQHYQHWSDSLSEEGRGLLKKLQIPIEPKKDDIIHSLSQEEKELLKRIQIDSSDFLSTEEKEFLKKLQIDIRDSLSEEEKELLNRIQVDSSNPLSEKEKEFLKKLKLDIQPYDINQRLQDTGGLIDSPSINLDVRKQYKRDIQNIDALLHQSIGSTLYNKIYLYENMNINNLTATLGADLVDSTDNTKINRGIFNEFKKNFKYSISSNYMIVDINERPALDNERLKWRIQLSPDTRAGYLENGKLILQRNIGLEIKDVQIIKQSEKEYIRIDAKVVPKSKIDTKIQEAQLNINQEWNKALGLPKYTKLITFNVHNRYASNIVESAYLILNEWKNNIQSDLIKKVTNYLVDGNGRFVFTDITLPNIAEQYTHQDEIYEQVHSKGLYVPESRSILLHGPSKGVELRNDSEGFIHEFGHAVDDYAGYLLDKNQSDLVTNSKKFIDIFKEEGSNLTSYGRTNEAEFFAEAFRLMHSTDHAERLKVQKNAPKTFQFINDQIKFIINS
Sequence of Botulinum neurotoxin type A (Clostridium botulinum) (P0DPI0 whole entry, looked up): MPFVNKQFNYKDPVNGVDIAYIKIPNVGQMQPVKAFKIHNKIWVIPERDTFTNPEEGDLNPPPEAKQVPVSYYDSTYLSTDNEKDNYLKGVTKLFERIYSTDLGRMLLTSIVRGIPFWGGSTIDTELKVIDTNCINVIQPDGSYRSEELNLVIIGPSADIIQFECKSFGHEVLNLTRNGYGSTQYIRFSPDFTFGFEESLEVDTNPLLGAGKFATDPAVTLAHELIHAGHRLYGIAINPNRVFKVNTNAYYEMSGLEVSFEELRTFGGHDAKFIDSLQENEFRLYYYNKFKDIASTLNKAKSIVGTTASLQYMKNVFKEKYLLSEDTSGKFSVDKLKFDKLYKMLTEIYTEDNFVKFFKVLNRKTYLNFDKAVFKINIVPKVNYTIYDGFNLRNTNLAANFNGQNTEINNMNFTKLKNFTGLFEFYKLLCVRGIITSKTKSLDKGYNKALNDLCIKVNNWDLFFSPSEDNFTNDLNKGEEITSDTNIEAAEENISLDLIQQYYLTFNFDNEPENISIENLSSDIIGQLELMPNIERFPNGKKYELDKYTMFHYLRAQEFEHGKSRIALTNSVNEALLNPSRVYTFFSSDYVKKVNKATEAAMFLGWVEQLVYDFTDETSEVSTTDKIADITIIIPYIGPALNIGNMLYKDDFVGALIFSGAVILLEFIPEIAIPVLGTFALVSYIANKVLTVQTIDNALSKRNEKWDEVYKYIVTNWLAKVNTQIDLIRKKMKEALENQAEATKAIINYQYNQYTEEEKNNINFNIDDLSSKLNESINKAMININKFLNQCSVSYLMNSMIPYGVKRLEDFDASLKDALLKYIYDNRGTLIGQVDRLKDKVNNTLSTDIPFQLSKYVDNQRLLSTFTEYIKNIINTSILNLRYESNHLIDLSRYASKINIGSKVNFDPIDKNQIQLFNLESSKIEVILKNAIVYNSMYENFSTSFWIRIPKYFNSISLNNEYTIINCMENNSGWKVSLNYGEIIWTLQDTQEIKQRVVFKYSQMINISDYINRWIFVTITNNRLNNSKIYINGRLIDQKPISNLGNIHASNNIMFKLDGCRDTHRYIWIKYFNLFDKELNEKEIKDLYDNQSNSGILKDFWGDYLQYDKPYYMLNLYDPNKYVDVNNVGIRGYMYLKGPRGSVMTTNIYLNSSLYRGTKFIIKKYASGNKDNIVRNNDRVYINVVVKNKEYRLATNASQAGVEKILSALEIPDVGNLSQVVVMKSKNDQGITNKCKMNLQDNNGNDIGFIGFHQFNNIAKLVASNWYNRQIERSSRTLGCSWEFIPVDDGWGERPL

Cc1cc(C(C)(C)C)c(O)c(C)c1CC1=NCCN1
inactive: [1] 0.7% | [2] -1.1% | [3] 3.7%

CCc1c(C)c2ccc(OCC(=O)OC(C)C)c(C)c2oc1=O
inactive: [1] -1.9% | [2] -0.4% | [3] -1.3%

C[C@]12CC[C@@H]3c4ccc(O)cc4CC[C@H]3[C@@H]1C[C@@H](O)[C@@H]2O[C@@H]1O[C@H](C(=O)O)[C@@H](O)[C@H](O)[C@H]1O
inactive: [1] -1.9% | [2] 0.2% | [3] -6.5%

O=C(N1CCCC1)C12CC3CC(C1)CC(C(=O)N1CCCC1)(C3)C2
inactive: [1] -1.6% | [2] -2.5% | [3] -8%

Cc1ccc(C(=O)O)cc1NC(=O)c1cccs1
inactive: [1] -1.2% | [2] 0% | [3] 2%

COC(=O)C1=C(C)N(C)C(=S)NC1c1ccc(Cl)cc1 (configuration not stated)
inactive: [1] -0.7% | [2] -0.5% | [3] -4%

N/C(=N\OC(=O)/C=C/c1ccccc1)c1ccc(Br)cc1
inactive: [1] -3.1% | [2] -0.1% | [3] 2.5%

CCOC(=O)C1NN=C(C(=O)c2ccccc2)C1c1ccc(Cl)cc1 (configuration not stated)
inactive: [1] 3% | [2] 1.4% | [3] 3.2%

O=C(O)Cc1ccc(-c2ccccc2)cc1
inactive: [1] 0.5% | [2] -1.2% | [3] 0.5%

COc1cccc(C2CC(=O)C3=C(C2)Nc2ccccc2N(C(=O)CCC(=O)O)C3c2ccc(F)cc2)c1 (configuration not stated)
inactive: [1] 1.3% | [2] 0.4% | [3] 5.1%

CC(=O)N1CCn2c3c(c4cc(C)ccc42)CCCC31 (configuration not stated)
inactive: [1] 3.1% | [2] -0.3% | [3] -2.3%

COc1ccc(/C=N\NC(=O)CCc2c(C)n[nH]c2C)c(OC)c1OC
inactive: [1] -0.8% | [2] 0.3% | [3] 8.6%

CC(C)CC(=O)NC(NC(=O)CC(C)C)c1cccc([N+](=O)[O-])c1
inactive: [1] 1.7% | [2] -0.3% | [3] 3.9%

CC(C)N1C(=O)/C(=C\c2nc3ccccc3c(=O)[nH]2)c2ccccc21
inactive: [1] -0.2% | [2] -0.6% | [3] -0.1%

COc1ccc(/C=C2\CC/C(=C\c3ccc(OC)c(OC)c3)C2=O)cc1OC
inactive: [1] 1.7% | [2] 0.1% | [3] -5.9%

CCCCNC(=O)NS(=O)(=O)c1ccc(C)cc1
inactive: [1] 1.1% | [2] 1.1% | [3] 1%

CN(C)c1cc(NC(=O)CN2CCOCC2)c2ccccc2n1
inactive: [1] 0% | [2] -1.5% | [3] -4.6%

O[C@@H](CNC[C@H](O)c1ccccc1)c1ccccc1
inactive: [1] 3.9% | [2] 1.5% | [3] 4.2%

Cc1csc(CCc2nc(C)cs2)n1
inactive: [1] 1.4% | [2] 0.2% | [3] -2.1%

CC1(C)S[C@@H]2[C@H](NC(=O)C(C(=O)O)c3ccccc3)C(=O)N2[C@H]1C(=O)O (some centres not stated)
inactive: [1] 3.8% | [2] 1.2% | [3] -6.1%

O=C(/C=C/c1ccc2c(c1)OCO2)c1ccccn1
inactive: [1] -2.7% | [2] -0.2% | [3] -2.8%

COc1ccc(NC(=O)CC(c2ccccc2)c2ccco2)cc1 (configuration not stated)
inactive: [1] 2.3% | [2] 0.9% | [3] 9.1%

C/C=C/Cn1c(SC)nc2c1c(=O)[nH]c(=O)n2C
inactive: [1] -2.2% | [2] 0.9% | [3] -3.1%

c1cnc(N2CCN(Cc3ccc4c(c3)OCO4)CC2)nc1
inactive: [1] -2.3% | [2] -1.4% | [3] -5.5%

O=C(Nc1cccc(Oc2c(F)c(F)c(F)c(F)c2F)c1)N1C[C@@H]2C[C@@H](C1)c1cccc(=O)n1C2
inactive: [1] 2.7% | [2] 1.4% | [3] 7.2%

CSc1cccc(NC(=O)/C=C/c2ccccc2)c1
inactive: [1] -0.9% | [2] -2.3% | [3] -8.2%

COc1ccc(CNC(=O)c2c(O)c3cccc4c3n(c2=O)CCC4)cc1
inactive: [1] 4.9% | [2] -0.1% | [3] -5.7%

N=c1nc(N2CCCCC2)cc(N)n1O
inactive: [1] -2.3% | [2] -0.7% | [3] 0.9%

CC(C)OC(=O)CC1C(=O)NCCN1C(=S)NC(=O)c1cccs1 (configuration not stated)
inactive: [1] 0.8% | [2] -1.7% | [3] -5.8%
